Measurements from PubChem BioAssay.

Assay: differential killing of epithelial or mesenchymal cells, primary screen, imaging, PC-3E GFP, TEM4-18 mCherry, co-culture (AID 1345086);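 further: cells exposed to compound for 72 h before imaging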
Settings: imaging cell counts, measured here: epithelial PC-3E GFP cell survival, at 1 µM

Compound | normalised cell number
COc1ccc2c(c1)OC1(O)COc3cc(OC)c(OC)cc3C1=C2 (configuration not stated) | 1.01
O=C(O)c1cc(=O)c2cccc(O)c2[nH]1 | 0.88
C[C@]12CCC3c4ccc(OS(=O)(=O)O)cc4CCC3C1CC[C@H]2O (some centres not stated) | 1.3
O=C(O)c1cc2ccccc2[nH]1 | 0.91
NC1=NCCN1CC(=O)O | 1.1
CC(C)[C@@H]1CC[C@@H](C)CC1=O | 1.16
COc1ccc2c(c1)OC/C(=C\c1ccc(OC)c(O)c1)C2=O | 0.74
CC(=O)c1c(O)c(C)c(O)c2c1OC1=CC(=O)C(C(C)=O)C(=O)C12C (configuration not stated) | 1.06
O=C(/C=C/c1ccccc1)c1ccc(O[C@@H]2O[C@H](CO)[C@@H](O)[C@H](O)[C@H]2O)cc1O | 0.9
CC(=O)N[C@@H]1[C@@H](O)[C@H](O)[C@@H](CO)O[C@H]1O | 1

Same assay, conditions: imaging cell counts, measured here: mesenchymal TEM4-18 mCherry cell survival, at 1 µM

Compound | normalised cell number
COc1cc(O)c(C(C)=O)c(OC)c1 | 0.75
COc1c2ccoc2c(OC)c2oc(=O)ccc12 | 1.09
NC(Cn1ccc(=O)c(O)c1)C(=O)O (configuration not stated) | 1.04
N#Cc1ccc2c(c1)N(CCCN1CCC(O)CC1)c1ccccc1S2 | 0.92
Oc1cc(O)c2c(c1)O[C@H](c1cc(O)c(O)c(O)c1)[C@H](O)C2 | 0.85
O=c1[nH]c2cc(Cl)c(Cl)cc2[nH]c1=O | 1.02
O=C(O)CCCCCCCCCCCCC1C=CCC1 (configuration not stated) | 1.02
CC(C)=CCc1c2c(c3occ(-c4ccc(O)c(O)c4)c(=O)c3c1O)C=CC(C)(C)O2 | 0.78
COc1ccc([C@H]2Oc3cc(OC)cc(OC)c3C[C@H]2O)cc1 | 0.82
COc1c(OC)c2occc2c2oc(=O)ccc12 | 1.08
NC1(C(=O)O)CCCC1 | 1.06
COc1ccc(C(=O)CC(=O)O)c2c1C=CC(C)(C)O2 | 0.93
COC1=CC(=O)C=C(OC)C1=O | 0.84
CCOC(=O)[C@H](CCc1ccccc1)N[C@H](C)C(=O)N1C2CCCCC2C[C@H]1C(=O)O (some centres not stated) | 0.93
CON | 1.18
COc1c2ccoc2nc2c(OC)c(OCC(O)C(C)(C)O)ccc12 (configuration not stated) | 0.92

Compound | normalised cell number
C=NC(C(=O)NC1C(=O)N2C1SC(C)(C)C2C(=O)O)c1ccccc1 (configuration not stated) | 0.99
O=C1C=CC(=C(c2ccc(O)cc2)c2ccc(O)cc2)C=C1 | 0.82
COc1cc(OC)c2ccc(=O)oc2c1 | 1.05
O=C1c2ccc(O)c(O)c2C(=O)c2c(O)ccc(O)c21 | 0.92
COc1cc(C)c2c(=O)cc(-c3ccccc3)oc2c1 | 1.09
Cc1cc(=O)oc2c(O)c(O)ccc12 | 0.89
COc1ccc2c(c1)OC1(O)COc3cc(OC)c(OC)cc3C1=C2 (configuration not stated) | 1.09
O=C(O)c1cc(=O)c2cccc(O)c2[nH]1 | 1.13
C[C@]12CCC3c4ccc(OS(=O)(=O)O)cc4CCC3C1CC[C@H]2O (some centres not stated) | 1.13
O=C(O)c1cc2ccccc2[nH]1 | 0.95
NC1=NCCN1CC(=O)O | 1.01
CC(C)[C@@H]1CC[C@@H](C)CC1=O | 1.08
COc1ccc2c(c1)OC/C(=C\c1ccc(OC)c(O)c1)C2=O | 0.74
CC(=O)c1c(O)c(C)c(O)c2c1OC1=CC(=O)C(C(C)=O)C(=O)C12C (configuration not stated) | 0.94
O=C(/C=C/c1ccccc1)c1ccc(O[C@@H]2O[C@H](CO)[C@@H](O)[C@H](O)[C@H]2O)cc1O | 0.9
CC(=O)N[C@@H]1[C@@H](O)[C@H](O)[C@@H](CO)O[C@H]1O | 0.98
